According to PubChem BioAssay (NCI):
Compounds without any hit were thinned out: in the full panel of roughly 83,000, 20% have a hit.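 In brief: 96-well plates, 48 h treatment, single concentration, percent growth endpoint.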 Values without a mark were called inactive. Active and inactive are the calls of the source. The calls were made as follows: active = growth percent below 10; inactive = the rest.

The compounds below were run on SR leukemia (assay: NCI-60 one-dose screen, 48 h (100 = growth as untreated, 0 = no growth, -100 = all killed)). Settings: 10 µM.

| Compound | growth |
| --- | --- |
| CC(=O)NS(=O)(=O)c1ccc(NC(=O)CSC2=NC(c3ccccc3)C(C(C)=O)=C(C)N2)cc1 (stereo not drawn) | 101% |
| COC1=C[C@@]23CCC(=O)N2CCc2cc4c(cc2[C@H]3[C@H]1OC(=O)C(C)(C)O)OCO4 | 96.1% |
| Nc1nc(-c2ccccc2)cs1 | 30% |
| COC(=O)c1c(C(=O)OC)c2n(c1C)[C@@H]([C@@H](C)[C@H]1CC[C@H]3[C@@H]4CCC5=CC(=O)CC[C@]5(C)[C@H]4CC[C@]13C)SC2 | 17.9% |
| C/C(=N\NC(N)=S)c1ccc(Nc2nc(SC(C)C)nc(-c3ccccc3)c2C#N)cc1 | 79.9% |
| COc1ccc(-c2cc(-c3cc(C(=O)c4ccc(Br)cc4)n4ccc(C)cc34)nc(N)c2C#N)cc1 | 79.1% |
| CC(=O)Nc1ccc(-n2cnc3cc(-c4ccc(NS(C)(=O)=O)cc4)ccc32)cc1 | 21.8% |
| O=c1cc(-c2ccccc2)oc2cc(OCCCCNCc3ccccc3)cc(O)c12 | -29.7% (active) |
| C/C(=N\N=C\c1ccc(Cl)c([N+](=O)[O-])c1)c1ccc2c(c1)Nc1ccccc1S2 | 44.1% |
| N#Cc1c(-c2ccc(Cl)cc2)cc(-c2ccccc2)nc1OCc1ccccc1 | 42.2% |
| COc1cccc(/C=N/NC(=O)c2ccc3nc(-c4ccc(Cl)cc4)[nH]c3c2)c1O | -36.8% (active) |
| COc1ccc(/C(CSc2nnc(-c3c[nH]c4ccccc34)n2-c2ccccc2)=N/O)cc1 | 10.9% |

What follows are compounds tested on RPMI-8226 leukemia in the same assay as above. Settings: 10 µM.

| Compound | growth |
| --- | --- |
| O=S(=O)(Nc1ncccn1)c1ccc(-n2c(-c3ccccc3)nc(-c3ccccc3)c2-c2ccccc2)cc1 | 71.1% |
| COc1ccc(-c2cc(-c3cc(C(=O)c4ccccc4)n4ccc(C)cc34)nc(N)c2C#N)cc1 | 78.9% |
| N#Cc1ccc(NC(=O)CSc2ccc(-c3ccc(Br)cc3)nn2)cc1 | 57.6% |
| CCCn1c(O)c(N=Nc2nc(-c3cc4ccccc4oc3=O)cs2)c2cc(Br)ccc21 | 97.9% |
| COc1cc2oc(-c3cccc(C(=O)Nc4ccc(Cl)cc4)c3)cc(=O)c2c(OCCNC(=O)CNC(=O)OC(C)(C)C)c1OC | 29.4% |
| CCCCOc1ccc(Nc2nc3ccccc3nc2Nc2ccc(OCCCC)cc2)cc1 | 57.8% |
| COc1cc(NC(=O)CSc2nnc(-c3ccc4nc(-c5ccc(Cl)cc5)[nH]c4c3)o2)cc(OC)c1OC | 21.3% |
| O=C(NO)c1ccc(CNC(=O)[C@H]2Cc3c([nH]c4ccccc34)[C@H](c3ccc(Cl)cc3)N2)cc1 | 16.9% |
| N#Cc1c(NC(=O)c2ccc(C(F)(F)F)c(Cl)c2)sc2c1CCC(=O)C2 | 0.426% (active) |
| O=C(Cc1ccc2c(c1)CN(C1CCC(=O)NC1=O)C2=O)NCc1cccc2ccccc12 (stereo not drawn) | 18% |
| CCOC(=O)CNC(=O)CN(Cc1ccccc1)C(=O)[C@@]1(C)CCC[C@]2(C)[C@H]3C[C@H]4C(C(C)C)=C[C@]3(CC[C@H]21)[C@@H]1C(=O)OC(=O)[C@@H]14 | 15.2% |
| O=C(NCCCCCCCCCC[P+](c1ccccc1)(c1ccccc1)c1ccccc1)c1ccc(-n2nc(-c3ccccc3O)nc2-c2ccccc2O)cc1 | 1.07% (active) |
| COc1ccc2[nH]c(=O)c(CSc3ccc(Nc4nccc(-c5ccc(Cl)cc5)n4)cc3)cc2c1 | 81.3% |
| CCOC(=O)C1=C(N)N(c2ccccc2)C2=C(C(=O)CC(C)(C)C2)C1c1ccccc1OC (stereo not drawn) | 100% |
| COc1cccc2nc(Nc3cccc(NC(=O)c4ccc(CN5CCCN(C)CC5)c(C(F)(F)F)c4)c3)ccc12 | -39.4% (active) |
| COc1cc(C2CC(c3ccc(C)cc3)=Nc3c(N)nc(N)nc3N2)ccc1Oc1nc(Nc2ccc(F)cc2)nc(N(C)C)n1 (stereo not drawn) | 22.3% |
| CC(=O)Nc1ccc(-c2cn(-c3cccc(C(=O)Nc4ccc(Cl)c(C(F)(F)F)c4)c3)nn2)cn1 | 16.2% |
| Cc1cc(C(F)(F)F)ccc1C(=O)Nc1sc2c(c1C#N)CCC(=O)C2 | 2.68% (active) |
| COc1ccc(OC)c(/C=N/NC(=O)c2ccc3nc(-c4ccc(Cl)cc4)[nH]c3c2)c1 | 37.7% |
| CC1=N/C(=C\c2ccc(N(C)C)cc2)C(=O)N1CCc1ccc(S(N)(=O)=O)cc1 | 87.1% |
| Cc1ccc(-c2cc(C(=O)N=Nc3c(O)[nH]c4ccc(Br)cc34)c3ccccc3n2)cc1 | 60.8% |
